# Test results taken from PubChem BioAssay AID651821 (The Scripps Research Institute Molecular Screening Center, 2012).
# In all, about 370,000 compounds went through this assay and about 4,700 (1.3%) were called active. The entries come from a sample that favours actives as a whole. Values without a mark were called inactive.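 The calls were made as follows: active = inhibition above the plate cutoff, the mean of all test compounds on that plate plus 3 SD (cut at about 35% in these data); inactive = the rest.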
# Experiment: small molecules binding CAG repeat RNA – biochemical, fluorescence, primary screen (AID 651821);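 also: 0% = DMSO alone and 100% = 100 µM mitoxantrone as full dye displacement; higher means more dye released from RNA so lower well fluorescence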
# Details: r(CAG) RNA repeat, TO-PRO-1 dye displacement fluorescence; at 3 µM; stronger effect = higher value
row,Compound,inhibition
1,CC1(C)CC(=O)C=C(NCCN2CCNCC2)C1,-4.08%
2,COC(=O)[C@]12C[C@H](CC(=O)NCC34CC5CC(CC(C5)C3)C4)C(=O)N(Cc3ccc(Cl)cc3Cl)C1=C[C@H](COCc1ccccc1)O[C@@H]2C,10.5%
3,COc1ccc(-n2c(SCC(=O)Nc3ccc(C)c(Cl)c3)nc3ccccc3c2=O)cc1,16.1%
4,Cc1noc(NS(=O)(=O)c2ccc(NC(=O)C34CCC(CC3)C4)cc2)c1C,2.57%
5,COC(=O)C12C=C3CC(c4ccccc4)=C3C(=O)N1Cc1[nH]c3ccccc3c1C2 (configuration not stated),7.34%
6,O=C(Nc1cc(S(=O)(=O)Nc2ccc(Cl)cc2)ccc1O)c1ccc(F)cc1F,22.4%
7,COC(=O)c1c(C)oc2ccc(N(C(=O)Oc3ccccc3)S(=O)(=O)c3ccccc3)cc12,5.17%
8,COC(=O)c1scc(C)c1NC(=O)CSc1ccc(Cl)cc1,-5.15%
9,CCOc1cc(/C=C2/N=C(c3ccc(C(C)(C)C)cc3)OC2=O)cc(Cl)c1OS(C)(=O)=O,67% (active)
10,COc1cc(C)c(C)cc1S(=O)(=O)N1CCCc2ccccc21,-3.84%
11,COC(=O)C(C)Oc1ccc2c(-c3cccc([N+](=O)[O-])c3)cc(=O)oc2c1 (configuration not stated),1.44%
12,CC[C@@H]1Cc2cc(O)ccc2C2=C1c1ccc(O)cc1C[C@H]2CC,6.76%
13,CN1CCN(S(=O)(=O)c2cccc(C(=O)Nc3sccc3C#N)c2)CC1,44.6% (active)
14,O=c1oc2ccccc2c(NC2CCCCC2)c1NS(=O)(=O)c1ccc(Cl)cc1,5.21%
15,COC(=O)c1c(NC(=O)CSc2nncs2)sc2c1CCCCC2,0.27%
16,N#Cc1ccc(C(C(=O)NCc2ccccc2)n2c(=O)c(-c3ccco3)nc3ccccc32)cc1 (configuration not stated),38.9% (active)
17,CCOC(=O)[C@]12CCCCC/C=C\1N(Cc1ccc(OC)cc1)C(=O)[C@H]2CC(=O)N1CCOCC1,4.38%
18,O=C(NCc1ccccc1)[C@H]1CCCN1C(=O)[C@H]1CCCN1C(=O)N1CCOCC1,-0.04%
19,COc1ccc(C(C(=O)Nc2c(C)cccc2C)N2CCN(c3ccc(C)cc3)CC2)cc1 (configuration not stated),1.38%
20,COC(=O)c1ccc(NC(=O)c2ccccc2NS(=O)(=O)c2ccccc2)cc1,74.1% (active)
21,CCc1nnc(NC(=O)CCN(c2ccc(C)cc2)S(=O)(=O)c2ccccc2)s1,1.09%
22,CC(=O)c1ccc(Nc2nc(C(N)c3ccccc3Cl)cs2)cc1 (configuration not stated),2.58%
23,CC(=O)Nc1ccc(S(=O)(=O)N(CCc2ccccc2)CC(=O)N/N=C/c2ccc(C(=O)O)cc2)cc1,40.4% (active)
24,Cc1ccc(C(C)C)c(OCCSc2nc3ccccc3n2CC(=O)O)c1,40.7% (active)
25,COc1ccc(C(=O)OCCN2CCN(C3CN(Cc4cn(Cc5ccccc5F)nn4)S(=O)(=O)C3)CC2)cc1OC (configuration not stated),1.05%
26,COc1ccc(Br)cc1/C=N/Nc1ccc(S(=O)(=O)Nc2ccccc2C(=O)O)cc1[N+](=O)[O-],70.1% (active)

row,Compound,inhibition
1,COC(=O)C1=C(C(=O)OC)C2C=C(C(C)C)C1C(=O)C2(C)O (configuration not stated),2.51%
2,CC1CCN(C(=O)c2ncn3c2C(=O)N[C@@H](C)C3)CC1,1.9%
3,O=C(Cc1ccccc1)Nc1ccc(C(=O)Nc2ccccc2C(=O)O)cc1,50.2% (active)
4,CCC(C)[C@@H](C(=O)OC)N(CCc1cn(Cc2ccccc2)nn1)S(=O)(=O)c1ccccc1Br (some centres not stated),2.88%
5,Fc1cccc(Cc2c(-c3ccc(Cl)cc3)nc3ccc(Cl)cn23)c1,20.9%
6,O=C(CN1CCC(NC(=O)NCc2ccccc2)CC1)Nc1ccc2c(c1)OCCO2,0.82%
7,CC(=O)c1ccc(NC(=O)C2CC(=O)Nc3nc4ccccc4n32)cc1 (configuration not stated),2.8%
8,C[C@@H]1CN([C@H](C)CO)C(=O)CCCn2cc(nn2)CO[C@H]1CN(C)C(=O)Nc1ccc(N2CCCCC2)cc1,9.11%
9,C=CS(=O)(=O)N(Cc1nnn(Cc2ccccc2)c1Br)[C@H](C(=O)OC)C(C)C,-1.47%
10,COc1cccc(-c2nn(-c3ccccc3)cc2/C=C(\C#N)C(=O)NCCCn2ccnc2)c1,4.33%
11,NC(=O)CCN1CCN(S(=O)(=O)/C=C/c2ccccc2)CC1,-0.01%
12,C[C@H](O)[C@@H]1CN2CCc3ccc(-c4ccc5c(c4)OCO5)cc3[C@@H]2C[C@@H]1N(C)C(=O)C1CCCCC1,6.89%
13,Cc1c(NC(=O)c2cc(-c3ccc(Cl)s3)nc3ccccc23)c(=O)n(-c2ccccc2)n1C,7.65%
14,CCOC(=O)c1ccccc1N1C(=O)C2Sc3[nH]c(=O)sc3C(/C=C/c3ccccc3)C2C1=O (configuration not stated),54% (active)
15,CSc1nc(-c2ccccc2)nc(C(Cl)Cl)n1,-0.59%
16,O=C(CN1CCN(C(=O)c2ccco2)CC1)Nc1ccc2c(c1)OCO2,0.64%
17,COC(=O)C1[C@H]2SC(C)(C)C(C(=O)OC)N2C(=O)N1Cc1nc2ccccc2s1 (some centres not stated),-2.88%
18,CN1C(=O)c2cc(NS(C)(=O)=O)ccc2OC[C@@H]2O[C@@H](CC(=O)NCc3ccc(-c4ccccc4)cc3)CC[C@H]21,4.86%
19,Cc1cc(N2CCN(C(=O)OC(C)(C)C)C[C@H]2C)ccc1N1CCN(Cc2ccccc2)[C@H](C)C1,0.53%
20,CC(Oc1ccc2c(-c3ccccc3)cc(=O)oc2c1)C(=O)NC(Cc1c[nH]c2ccccc12)C(=O)O (configuration not stated),42.8% (active)
21,COc1ccc(Cl)cc1C=CC=NNC(=O)c1ccncc1,1.27%
22,COC(=O)Cc1nnn2c1[C@H](C)[C@@H](OC)c1cc(Br)ccc1-2,-0.28%
23,Cc1ccc(CN2CCCCC(NC(=O)C3CCCCC3)C2=O)cc1 (configuration not stated),-0.58%
24,COCCN(Cc1ccccc1)C(=O)Cc1ccc(S(=O)(=O)N2CCOCC2)s1,0.74%
25,CCn1cc(/C=C(\NC(=O)c2ccc(C)cc2)C(=O)NCCN2CCOCC2)c2ccccc21,-0.63%
26,COc1ccc(CNS(=O)(=O)c2cc(Br)ccc2Br)cc1,2.67%
